“And” between values parts separate entries of the source, which are not always exact repeats. Equal entries are not always repeated. For part of these data: Results with a measured potency or affinity are listed apart. A structure can be active in one record and inactive in another. The source made the active and inactive calls. Unless noted, the rule behind the calls is not given here.
Key:
[1] = antimalarial activity against Dd2 strain (AID 2302;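 active = growth inhibition above 50% at the single 2 µM test dose, taken to imply half-maximal potency below 2 µM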;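 note: 0% = DMSO untreated growth and 100% = chloroquine plus artemisinin killed control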); settings: P. falciparum Dd2 in RBCs, LDH growth readout, 72 h; at 2 µM; stronger effect = higher value
[2] = human hepatoma cell viability loss – ATP luminescence, cytotoxicity control for P. falciparum antimalarial project, primary screen (AID 2303;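 active = inhibition above 50%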;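 note: 0% = DMSO wells and 100% = digitonin-killed cells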); settings: HepG2 viability, 24-48 h, at 10 µM, stronger effect = higher value
[3] = target: L-lactate dehydrogenase (Plasmodium falciparum (isolate CDC / Honduras)) (UniProt Q27743); experiment: PfLDH activity inhibition – cell lysate, 3D7 strain, counter-screen for P. falciparum growth inhibition project (AID 2304);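 note: 0% = vehicle and 100% = reference inhibitor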; settings: P. falciparum 3D7 crude extract, LDH APAD/NBT absorbance; at 2 µM; stronger effect = higher value
[4] = inhibition of 3D7 malaria parasite growth – strain 3D7 (AID 2306);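 note: 0% = DMSO wells and 100% = chloroquine plus artemisinin control wells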; settings: P. falciparum 3D7 erythrocytic growth, LDH absorbance, 72 h; at 2 µM; stronger effect = higher value
[5] = target: Calcium-dependent protein kinase 1 (Plasmodium falciparum (isolate 3D7)) (UniProt P62344); experiment: PfCDPK1 kinase inhibitors, biochemical, TCAMS library (AID 1159585; cut-off not given, nearly all actives have IC50 up to about 0.98 µM;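 note: inhibitors leave more ATP so luminescence rises with inhibition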); settings: recombinant PfCDPK1, Kinase-Glo ATP depletion luminescence
[6] = target: Plasmodium falciparum protein kinase 6 (PK6, PF3D7_1337100) (UniProt Q8IDW1); experiment: PfPK6 kinase inhibitors, biochemical, TCAMS library (AID 1159586); settings: recombinant PfPK6, Kinase-Glo ATP depletion luminescence
[7] = target: Protein kinase 7 (PK7), Plasmodium falciparum 3D7 (PF3D7_0213400) (UniProt Q7YTF7); experiment: inhibition of Plasmodium PK7 catalytic activity – biochemical, TCAMS antimalarial set, Kinase-Glo luminescence (AID 1159587); settings: recombinant PfPK7, Kinase-Glo ATP depletion luminescence
[8] = target: Calcium-dependent protein kinase 4 (Plasmodium falciparum (isolate 3D7)) (UniProt Q8IBS5); experiment: PfCDPK4 kinase inhibitors, biochemical, TCAMS library (AID 1159588; cut-off not given, nearly all actives have IC50 up to about 0.91 µM); settings: recombinant PfCDPK4, Kinase-Glo ATP depletion luminescence
Sequence of Calcium-dependent protein kinase 4 (Plasmodium falciparum (isolate 3D7)) (Q8IBS5 whole entry, looked up): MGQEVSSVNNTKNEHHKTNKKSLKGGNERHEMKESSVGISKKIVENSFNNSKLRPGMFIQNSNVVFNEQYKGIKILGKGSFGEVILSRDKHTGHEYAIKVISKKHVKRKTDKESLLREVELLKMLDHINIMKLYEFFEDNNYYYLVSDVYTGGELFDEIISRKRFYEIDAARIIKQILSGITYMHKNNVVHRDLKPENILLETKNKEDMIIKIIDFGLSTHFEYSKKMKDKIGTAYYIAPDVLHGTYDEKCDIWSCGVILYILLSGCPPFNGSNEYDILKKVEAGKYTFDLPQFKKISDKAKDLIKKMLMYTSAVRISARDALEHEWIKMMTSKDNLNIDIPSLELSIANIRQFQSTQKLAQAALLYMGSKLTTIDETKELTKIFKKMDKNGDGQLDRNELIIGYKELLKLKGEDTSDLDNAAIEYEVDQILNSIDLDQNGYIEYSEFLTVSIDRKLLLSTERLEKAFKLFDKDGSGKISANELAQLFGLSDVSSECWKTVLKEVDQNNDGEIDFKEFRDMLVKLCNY

Sequence of L-lactate dehydrogenase (Plasmodium falciparum (isolate CDC / Honduras)) (Q27743 whole entry, looked up): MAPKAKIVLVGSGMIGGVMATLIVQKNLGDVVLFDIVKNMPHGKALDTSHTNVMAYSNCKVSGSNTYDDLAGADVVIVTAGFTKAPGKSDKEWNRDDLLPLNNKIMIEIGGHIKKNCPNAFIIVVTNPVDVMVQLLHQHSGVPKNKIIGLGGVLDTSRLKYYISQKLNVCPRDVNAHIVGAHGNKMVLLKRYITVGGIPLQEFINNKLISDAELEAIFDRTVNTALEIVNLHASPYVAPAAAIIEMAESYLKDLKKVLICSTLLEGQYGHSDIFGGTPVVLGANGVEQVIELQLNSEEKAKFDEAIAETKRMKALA
Sequence of Protein kinase 7 (PK7), Plasmodium falciparum 3D7 (PF3D7_0213400) (Q7YTF7 1-343): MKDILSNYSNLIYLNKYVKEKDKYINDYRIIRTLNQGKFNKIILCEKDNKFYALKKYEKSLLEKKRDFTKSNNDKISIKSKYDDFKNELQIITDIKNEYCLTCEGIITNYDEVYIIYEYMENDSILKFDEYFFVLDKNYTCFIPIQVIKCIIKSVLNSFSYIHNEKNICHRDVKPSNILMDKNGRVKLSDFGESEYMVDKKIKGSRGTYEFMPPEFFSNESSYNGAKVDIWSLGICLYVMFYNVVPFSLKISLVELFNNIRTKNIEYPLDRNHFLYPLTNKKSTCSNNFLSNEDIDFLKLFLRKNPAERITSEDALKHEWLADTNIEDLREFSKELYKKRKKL
Sequence of Calcium-dependent protein kinase 1 (Plasmodium falciparum (isolate 3D7)) (P62344 whole entry, looked up): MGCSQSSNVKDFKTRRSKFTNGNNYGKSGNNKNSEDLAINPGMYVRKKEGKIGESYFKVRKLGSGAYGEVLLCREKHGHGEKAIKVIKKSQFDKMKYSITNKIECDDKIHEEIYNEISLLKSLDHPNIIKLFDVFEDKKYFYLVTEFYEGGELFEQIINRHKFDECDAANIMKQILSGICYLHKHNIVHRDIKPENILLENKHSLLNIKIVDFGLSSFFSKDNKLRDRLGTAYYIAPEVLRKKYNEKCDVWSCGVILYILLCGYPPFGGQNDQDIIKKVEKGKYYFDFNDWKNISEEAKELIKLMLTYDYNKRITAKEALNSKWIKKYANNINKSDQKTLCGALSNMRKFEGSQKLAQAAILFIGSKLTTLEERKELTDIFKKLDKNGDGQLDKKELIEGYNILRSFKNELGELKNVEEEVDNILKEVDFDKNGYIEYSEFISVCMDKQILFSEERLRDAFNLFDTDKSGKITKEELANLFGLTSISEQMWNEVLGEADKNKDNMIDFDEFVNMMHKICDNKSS
Sequence of Plasmodium falciparum protein kinase 6 (PK6, PF3D7_1337100) (Q8IDW1 1-305): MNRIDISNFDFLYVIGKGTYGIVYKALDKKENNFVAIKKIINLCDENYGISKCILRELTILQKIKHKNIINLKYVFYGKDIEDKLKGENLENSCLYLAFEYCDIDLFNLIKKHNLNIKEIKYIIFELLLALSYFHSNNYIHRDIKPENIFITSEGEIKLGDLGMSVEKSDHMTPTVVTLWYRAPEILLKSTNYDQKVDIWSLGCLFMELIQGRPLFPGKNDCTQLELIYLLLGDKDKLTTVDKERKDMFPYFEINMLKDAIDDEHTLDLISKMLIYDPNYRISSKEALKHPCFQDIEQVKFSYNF

SMILES | growth inhibition [1] | inhibition [2] | inhibition [3] | growth inhibition [4] | outcome [5] | outcome [6] | outcome [7] | outcome [8]
CN(C(=O)OCc1ccccc1)C1CCC(CCN2CCC3(CC2)C(=O)NCN3c2cccc(C(F)(F)F)c2)(c2ccccc2)CC1 (configuration not stated) | 72% (active) | 19% (inactive) | -2% (inactive) | 80% (active) | inactive | inactive | inactive | inactive
COC(=O)C(C)(C)c1ccc(CC(C)NCC(O)c2cccc(C(F)(F)F)c2)cc1 (configuration not stated) | 98% (active) | 6% (inactive) | -7% (inactive) | 99% (active) | inactive | inactive | inactive | inactive
CC(C)CNCc1cccc(-c2ccc(CN(C(=O)NC3CCCCC3)C3CCN(Cc4ccccc4)CC3)cc2)c1 | 51% (active) | 27% (inactive) | -2% (inactive) | 97% (active) | inactive | inactive | inactive | inactive
COC(=O)c1ccc(CC(C)NCC(O)c2cccc(Br)c2)cc1 (configuration not stated) | 88% (active) | -6% (inactive) | -2% (inactive) | 99% (active) | inactive | inactive | inactive | inactive
O=C(/C=C/c1c(Cl)cccc1Cl)NC1CCC(CN2[C@@H]3CC[C@H]2CC(c2c[nH]c4ccccc24)C3)CC1 (some centres not stated) | 18% (inactive) | 40% (inactive) | -1% (inactive) | 95% (active) | inactive | inactive | inactive | inactive
CN1CC=C(c2c[nH]c3ccc(Br)cc23)CC1 | 80% (active) | -3% (inactive) | 1% (inactive) | 88% (active) | inactive | inactive | inactive | inactive
CCOc1ccc(Br)cc1/C=C/C(=O)Nc1ccc2c(c1)[C@@H]1CC[C@H]2N1C | 26% (inactive) | 60% (active) | -2% (inactive) | 89% (active) | inactive | inactive | inactive | inactive
CCOC(=O)c1c(C)n(C2CCCCC2)c2cc(Br)c(O)cc12 | 71% (active) | 1% (inactive) | -3% (inactive) | 98% (active) | inactive | inactive | inactive | inactive
O=C(C=Cc1ccccc1C(F)(F)F)NC1CCC(CN2CCC(c3c[nH]c4ccccc34)CC2)CC1 (configuration not stated) | 47% (inactive) and 90% (active) | 47% (inactive) and 73% (active) | -1% (inactive) and 1% (inactive) | 102% (active) | inactive | inactive | inactive | inactive
COc1cc(NC(=O)c2nn(CCCN3CCC4(CC3)C(=O)NCN4c3ccccc3)cc2-c2ccc(Cl)c(Cl)c2)cc(OC)c1OC | 75% (active) | -4% (inactive) | 1% (inactive) | 97% (active) | inactive | inactive | inactive | inactive
Cc1nc2ccccc2n1C1C[C@H]2CC[C@@H](C1)N2Cc1nccn1-c1ccccc1 (some centres not stated) | 96% (active) | 0% (inactive) | -4% (inactive) | 94% (active) | inactive | inactive | inactive | inactive
O=C(/C=C/c1ccc(Cl)c(Cl)c1)NCC1CCC(CN2CCC(c3c[nH]c4ccccc34)CC2)CC1 (configuration not stated) | 93% (active) | 54% (active) | 4% (inactive) | 102% (active) | inactive | inactive | inactive | inactive
Cc1cccc(N2CCN(Cc3cc(Cl)ccc3O)CC2)c1C | 96% (active) | -2% (inactive) | 2% (inactive) | 96% (active) | inactive | inactive | inactive | inactive
CC[C@H]1CN2CC[C@H]1C[C@H]2[C@H](O)c1cc(N2CCC3CCCCC3C2)nc2ccc(OC)cc12 (some centres not stated) | 99% (active) | 50% (active) | -4% (inactive) | 100% (active) | inactive | inactive | inactive | inactive
COc1c(F)cc(CC(C)NCC(O)c2cccc(Cl)c2)cc1F (configuration not stated) | 86% (active) | 0% (inactive) | 0% (inactive) | 93% (active) | inactive | inactive | inactive | inactive
CCCCCC(C)C(C)c1cc(O)c2c(c1)OC(C)(C)c1cnccc1-2 (configuration not stated) | 74% (active) | 7% (inactive) | -3% (inactive) | 94% (active) | inactive | inactive | inactive | inactive
COc1cccc(/C=C/C(=O)NC2CCC(CN3CCC(c4c[nH]c5ccccc45)CC3)CC2)c1 (configuration not stated) | 26% (inactive) and 38% (inactive) | 19% (inactive) and 30% (inactive) | -1% (inactive) and 6% (inactive) | 94% (active) and 100% (active) | inactive | inactive | inactive | inactive
CCCCCc1cc(O)c2c(c1)OC(C)(C)CC2C1=CCN(Cc2cccnc2)CC1 (configuration not stated) | 97% (active) | 15% (inactive) | -1% (inactive) | 97% (active) | inactive | inactive | inactive | inactive
O=C(NC1CCC(CN2CCC(c3c[nH]c4ccccc34)CC2)CC1)c1cc2ccccc2o1 (configuration not stated) | 14% (inactive) | 34% (inactive) | 4% (inactive) | 94% (active) | inactive | inactive | inactive | inactive
CC(C)CNCc1cccc(-c2ccc(CN(C(=O)Nc3ccccc3)C3CCN(Cc4ccccc4)CC3)cc2)c1 | 61% (active) | 41% (inactive) | -2% (inactive) | 101% (active) | inactive | inactive | inactive | inactive

SMILES | growth inhibition [1] | inhibition [2] | inhibition [3] | growth inhibition [4] | outcome [5] | outcome [6] | outcome [7] | outcome [8]
Cc1ccc(CC(C)NC[C@H](O)c2cccc(Cl)c2)cc1 (some centres not stated) | 47% (inactive) | 15% (inactive) | -3% (inactive) | 96% (active) | inactive | inactive | inactive | inactive
CCCCCc1cc(O)c2c3c(c(=O)oc2c1)CN(C)CC3 | 99% (active) | 4% (inactive) | 4% (inactive) | 101% (active) | inactive | inactive | inactive | inactive
O=C(/C=C/c1ccc(Cl)c(Cl)c1)NC[C@@H]1CCC[C@H](CN2CCC(c3c[nH]c4ccccc34)CC2)C1 | 43% (inactive) | 61% (active) | -4% (inactive) | 98% (active) | inactive | inactive | inactive | inactive
O=C(CCc1ccc(Cl)cc1Cl)NC1CCC(CN2CCC(c3c[nH]c4ccccc34)CC2)CC1 (configuration not stated) | 4% (inactive) and 45% (inactive) | 33% (inactive) and 44% (inactive) | -4% (inactive) and 2% (inactive) | 97% (active) and 100% (active) | inactive | inactive | inactive | inactive
CCC1CN2CCc3cc(OC)c(OC)cc3C2CC1CC1NCCc2c1[nH]c1ccc(O)cc21 (configuration not stated) | 100% (active) | 45% (inactive) | -7% (inactive) | 99% (active) | inactive | inactive | inactive | inactive
COc1cccc(CCNC(C)Cc2ccc(OCCCCOc3ccccc3)cc2)c1 (configuration not stated) | 90% (active) | 100% (active) | 5% (inactive) | 97% (active) | inactive | inactive | inactive | inactive
OC(CNC1CCCCCC1)c1ccc(Cl)c(Cl)c1 (configuration not stated) | 98% (active) | -3% (inactive) | -3% (inactive) | 99% (active) | inactive | inactive | inactive | inactive
CC(C)(C)c1ccc(Cn2nc(C(=O)N3CCN(C(=O)C4CCCO4)CC3)c3ccccc32)cc1 (configuration not stated) | 83% (active) | -2% (inactive) | -3% (inactive) | 90% (active) | inactive | inactive | inactive | inactive
COc1ccc(CC(C)NCC(O)c2cccc(Cl)c2F)cc1 (configuration not stated) | 59% (active) | 3% (inactive) | -6% (inactive) | 88% (active) | inactive | inactive | inactive | inactive
CCCN(CC(=O)NCCc1ccccc1)c1ccc(C#N)c2ccccc12 | 39% (inactive) | 8% (inactive) | -5% (inactive) | 92% (active) | inactive | inactive | inactive | inactive
CN(CC(=O)N1CCN(S(=O)(=O)c2cccc(Cl)c2)CC1CN1CCCC1)c1ccc(Cl)c(Cl)c1 (configuration not stated) | 32% (inactive) | 32% (inactive) | -1% (inactive) | 89% (active) | inactive | inactive | inactive | inactive
O=C(/C=C/c1ccc(F)c(C(F)(F)F)c1)N1CCC(CN2CCC(c3c[nH]c4ccccc34)CC2)CC1 | 1% (inactive) | 23% (inactive) | 2% (inactive) | 98% (active) | inactive | inactive | inactive | inactive
Cn1cc(CN2CCC(CCOC(c3ccccc3)c3ccccc3)CC2)cn1 | 100% (active) | 27% (inactive) | -5% (inactive) | 99% (active) | inactive | inactive | inactive | inactive
CC[C@H]1CN2CC[C@H]1C[C@H]2[C@H](OC(=O)c1ccccc1)c1cc(C#N)nc2ccc(OC)cc12 | 49% (inactive) | 19% (inactive) | -2% (inactive) | 97% (active) | inactive | inactive | inactive | inactive
O=C(Cc1c(-c2ccccc2)[nH]c2ccccc12)NC1CCC(CN2CCC(c3c[nH]c4ccccc34)CC2)CC1 (configuration not stated) | 75% (active) | 31% (inactive) | 1% (inactive) | 103% (active) | inactive | inactive | inactive | inactive
COCCNCc1ccc(-c2ccc(CN(C(=O)Nc3ccccc3)C3CCN(Cc4ccccc4)CC3)cc2)cc1 | 39% (inactive) | 16% (inactive) | -5% (inactive) | 98% (active) | inactive | inactive | inactive | inactive
CN(C)c1cccc(CCNCCc2c[nH]c3ccc(Cl)cc23)c1 | 75% (active) | 19% (inactive) | -6% (inactive) | 94% (active) | inactive | inactive | inactive | inactive
CC(Cc1ccc(SCCSc2ccccc2)cc1)NCC(O)c1cccc(Cl)c1 (configuration not stated) | 96% (active) | 4% (inactive) | -7% (inactive) | 98% (active) | inactive | inactive | inactive | inactive
CC(Cc1ccc(OCCCCOc2ccccc2)cc1)NCCCc1nc2ccccc2[nH]1 (configuration not stated) | 67% (active) | 99% (active) | 3% (inactive) | 97% (active) | inactive | inactive | inactive | inactive
